{
  "source": "the supplement of paper PMC8728848",
  "test_in_all_cases": "glycan array binding signal (z-score within array); higher = stronger binding",
  "conditions_in_all_cases": "glycan notation: IUPAC condensed, linker removed",
  "key": {"[1]": {"target": "Fuc(a1-2)Gal(b1-3)GlcNAc(b1-3)GalNAc", "method_in_brief": "(§1)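 Negative Z-scores can be read as non-binding. The Z-score is calculated within each array and then averaged across arrays of one protein sequence at different concentrations or buffers and across linkers. Arrays, 3228 in all, were curated from the Consortium for Functional Glycomics database and kept only where the protein sequence was available.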"}, "[2]": {"target": "Fuc(a1-2)Gal(b1-3)[Fuc(a1-4)]GlcNAc", "method_in_brief": "as §1"}, "[3]": {"target": "Fuc(a1-2)Gal(b1-4)GlcNAc(b1-6)GalNAc", "method_in_brief": "as §1"}, "[4]": {"target": "Fuc(a1-2)Gal(b1-4)[Fuc(a1-3)]GlcNAc(b1-3)Gal(b1-4)[Fuc(a1-3)]GlcNAc(b1-3)Gal(b1-4)[Fuc(a1-3)]GlcNAc", "method_in_brief": "as §1"}, "[5]": {"target": "Fuc(a1-2)[Gal(a1-3)]Gal(b1-3)GlcNAc", "method_in_brief": "as §1"}, "[6]": {"target": "Fuc(a1-2)[Gal(a1-3)]Gal(b1-4)GlcNAc", "method_in_brief": "as §1"}, "[7]": {"target": "Fuc(a1-2)[Gal(a1-3)]Gal(b1-4)[Fuc(a1-3)]GlcNAc", "method_in_brief": "as §1"}, "[8]": {"target": "Fuc(a1-2)[GalNAc(a1-3)]Gal(b1-4)GlcNAc(b1-2)Man", "method_in_brief": "as §1"}, "[9]": {"target": "Fuc(a1-2)[GalNAc(b1-3)]Gal", "method_in_brief": "as §1"}, "[10]": {"target": "Fuc(a1-3)[Gal(b1-4)]GlcNAc(b1-3)GalNAc", "method_in_brief": "as §1"}, "Gal(a1-3)Gal(b1-3)GlcNAc": {"target": "Gal(a1-3)Gal(b1-3)GlcNAc", "method_in_brief": "as §1"}, "[11]": {"target": "Gal(a1-3)Gal(b1-4)[Fuc(a1-3)]GlcNAc", "method_in_brief": "as §1"}, "Gal(b1-3)Gal": {"target": "Gal(b1-3)Gal", "method_in_brief": "as §1"}, "Gal(b1-3)GlcNAc": {"target": "Gal(b1-3)GlcNAc", "method_in_brief": "as §1"}, "[12]": {"target": "Gal(b1-3)GlcNAc(b1-3)Gal(b1-4)GlcNAc(b1-2)[Gal(b1-3)GlcNAc(b1-3)Gal(b1-4)GlcNAc(b1-6)]Man(a1-6)[Gal(b1-3)GlcNAc(b1-3)Gal(b1-4)GlcNAc(b1-2)Man(a1-3)]Man(b1-4)GlcNAc(b1-4)[Fuc(a1-6)]GlcNAc", "method_in_brief": "as §1"}, "[13]": {"target": "Gal(b1-3)GlcNAc(b1-3)Gal(b1-4)GlcNAc(b1-6)[Gal(b1-3)GlcNAc(b1-3)]Gal(b1-4)Glc", "method_in_brief": "as §1"}, "Gal(b1-4)Gal": {"target": "Gal(b1-4)Gal", "method_in_brief": "as §1"}, "[14]": {"target": "Gal(b1-4)GlcNAc(b1-2)Man(a1-3)[Gal(b1-4)GlcNAc(b1-2)Man(a1-6)]Man(b1-4)GlcNAc(b1-4)[Fuc(a1-6)]GlcNAc", "method_in_brief": "as §1"}, "[15]": {"target": "Gal(b1-4)GlcNAc(b1-2)Man(a1-3)[Gal(b1-4)GlcNAc(b1-2)Man(a1-6)][GlcNAc(b1-4)]Man(b1-4)GlcNAc(b1-4)[Fuc(a1-6)]GlcNAc", "method_in_brief": "as §1"}, "[16]": {"target": "Gal(b1-4)GlcNAc(b1-2)[Gal(b1-4)GlcNAc(b1-4)]Man(a1-3)[GlcNAc(b1-4)][Gal(b1-4)GlcNAc(b1-2)Man(a1-6)]Man(b1-4)GlcNAc(b1-4)GlcNAc", "method_in_brief": "as §1"}, "[17]": {"target": "Gal(b1-4)GlcNAc(b1-2)[Gal(b1-4)GlcNAc(b1-6)]Man(a1-6)[GlcNAc(b1-4)][Gal(b1-4)GlcNAc(b1-2)[Gal(b1-4)GlcNAc(b1-4)]Man(a1-3)]Man(b1-4)GlcNAc(b1-4)[Fuc(a1-6)]GlcNAc", "method_in_brief": "as §1"}, "[18]": {"target": "Gal(b1-4)GlcNAc(b1-3)Gal(b1-4)GlcNAc(b1-2)Man(a1-3)[Gal(b1-4)GlcNAc(b1-3)Gal(b1-4)GlcNAc(b1-2)Man(a1-6)]Man(b1-4)GlcNAc(b1-4)[Fuc(a1-6)]GlcNAc", "method_in_brief": "as §1"}, "[19]": {"target": "Gal(b1-4)GlcNAc(b1-3)Gal(b1-4)GlcNAc(b1-3)Gal(b1-4)GlcNAc(b1-3)Gal(b1-4)GlcNAc(b1-2)Man(a1-3)[Gal(b1-4)GlcNAc(b1-3)Gal(b1-4)GlcNAc(b1-3)Gal(b1-4)GlcNAc(b1-3)Gal(b1-4)GlcNAc(b1-2)Man(a1-6)]Man(b1-4)GlcNAc(b1-4)GlcNAc", "method_in_brief": "as §1"}, "[20]": {"target": "Gal(b1-4)GlcNAc(b1-3)Gal(b1-4)GlcNAc(b1-3)Gal(b1-4)GlcNAc(b1-3)Gal(b1-4)GlcNAc(b1-2)Man(a1-3)[Gal(b1-4)GlcNAc(b1-3)Gal(b1-4)GlcNAc(b1-3)Gal(b1-4)GlcNAc(b1-3)Gal(b1-4)GlcNAc(b1-2)Man(a1-6)]Man(b1-4)GlcNAc(b1-4)[Fuc(a1-6)]GlcNAc", "method_in_brief": "as §1"}, "[21]": {"target": "Gal(b1-4)GlcNAc(b1-3)Gal(b1-4)GlcNAc(b1-3)Gal(b1-4)GlcNAc(b1-3)Gal(b1-4)GlcNAc(b1-3)Gal(b1-4)GlcNAc(b1-2)Man(a1-3)[Gal(b1-4)GlcNAc(b1-3)Gal(b1-4)GlcNAc(b1-3)Gal(b1-4)GlcNAc(b1-3)Gal(b1-4)GlcNAc(b1-3)Gal(b1-4)GlcNAc(b1-2)Man(a1-6)]Man(b1-4)GlcNAc(b1-4)[Fuc(a1-6)]GlcNAc", "method_in_brief": "as §1"}, "[22]": {"target": "Gal(b1-4)GlcNAc(b1-3)Gal(b1-4)GlcNAc(b1-3)Gal(b1-4)GlcNAc(b1-3)Gal(b1-4)GlcNAc(b1-3)Gal(b1-4)GlcNAc(b1-2)[Gal(b1-4)GlcNAc(b1-3)Gal(b1-4)GlcNAc(b1-3)Gal(b1-4)GlcNAc(b1-3)Gal(b1-4)GlcNAc(b1-3)Gal(b1-4)GlcNAc(b1-6)]Man(a1-6)[Gal(b1-4)GlcNAc(b1-3)Gal(b1-4)GlcNAc(b1-3)Gal(b1-4)GlcNAc(b1-3)Gal(b1-4)GlcNAc(b1-3)Gal(b1-4)GlcNAc(b1-2)Man(a1-3)]Man(b1-4)GlcNAc(b1-4)[Fuc(a1-6)]GlcNAc", "method_in_brief": "as §1"}, "[23]": {"target": "Gal(b1-4)GlcNAc(b1-3)GalNAc", "method_in_brief": "as §1"}, "Gal3S6S(b1-4)GlcNAc6S": {"target": "Gal3S6S(b1-4)GlcNAc6S", "method_in_brief": "as §1"}},
  "note": "The full list was thinned out, with the strongest signals kept by preference.",
  "data": [
    {"binder": "AFL5 (Aspergillus fumigatus), Q4WB00 (protein) MDNFMEMTKKLGHQPELLRLRALDATYDDALEGKLVVAPLDMSEPGKKILDSGTADGTWLRNVRSKQSVPHDYYGSDVEGELFPKDPDGITYFAHSFKDPWPQQYLGFFDLVHIRGSLAGSAPEGPAPVIQNLTTLLKPGGWVQLMEMNAFSPPPNGPAMTDFAKMASEMFTGIGVGDFANNNKSMLEDAGLKNVQEKRVIVNLGKKAKPELHDQSIHGVTGPIVPLTSVARTVKSSFTGEQLDALPARVKEELETEGGQVEMIIAFGQKA", "values": [
      {"measurement": "glycan array binding signal (z-score)", "setting": "[1]", "value": -0.31},
      {"measurement": "glycan array binding signal (z-score)", "setting": "[2]", "value": -0.036},
      {"measurement": "glycan array binding signal (z-score)", "setting": "[3]", "value": -0.782},
      {"measurement": "glycan array binding signal (z-score)", "setting": "[4]", "value": -0.555},
      {"measurement": "glycan array binding signal (z-score)", "setting": "[5]", "value": -0.252},
      {"measurement": "glycan array binding signal (z-score)", "setting": "[6]", "value": -0.456},
      {"measurement": "glycan array binding signal (z-score)", "setting": "[7]", "value": -0.109},
      {"measurement": "glycan array binding signal (z-score)", "setting": "[8]", "value": -0.322},
      {"measurement": "glycan array binding signal (z-score)", "setting": "[9]", "value": -0.258},
      {"measurement": "glycan array binding signal (z-score)", "setting": "[10]", "value": -0.016},
      {"measurement": "glycan array binding signal (z-score)", "setting": "Gal(a1-3)Gal(b1-3)GlcNAc", "value": -0.285},
      {"measurement": "glycan array binding signal (z-score)", "setting": "[11]", "value": 21.5},
      {"measurement": "glycan array binding signal (z-score)", "setting": "Gal(b1-3)Gal", "value": -0.063},
      {"measurement": "glycan array binding signal (z-score)", "setting": "Gal(b1-3)GlcNAc", "value": -0.272},
      {"measurement": "glycan array binding signal (z-score)", "setting": "[12]", "value": 1.17},
      {"measurement": "glycan array binding signal (z-score)", "setting": "[13]", "value": -0.412},
      {"measurement": "glycan array binding signal (z-score)", "setting": "Gal(b1-4)Gal", "value": -0.502},
      {"measurement": "glycan array binding signal (z-score)", "setting": "[14]", "value": 0.004},
      {"measurement": "glycan array binding signal (z-score)", "setting": "[15]", "value": -0.411},
      {"measurement": "glycan array binding signal (z-score)", "setting": "[16]", "value": -0.134},
      {"measurement": "glycan array binding signal (z-score)", "setting": "[17]", "value": 3.2},
      {"measurement": "glycan array binding signal (z-score)", "setting": "[18]", "value": 1.35},
      {"measurement": "glycan array binding signal (z-score)", "setting": "[19]", "value": 0.075},
      {"measurement": "glycan array binding signal (z-score)", "setting": "[20]", "value": 1.69},
      {"measurement": "glycan array binding signal (z-score)", "setting": "[21]", "value": 1.46},
      {"measurement": "glycan array binding signal (z-score)", "setting": "[22]", "value": 1.6},
      {"measurement": "glycan array binding signal (z-score)", "setting": "[23]", "value": -0.561},
      {"measurement": "glycan array binding signal (z-score)", "setting": "Gal3S6S(b1-4)GlcNAc6S", "value": 0.29}
    ]}
  ]
}
